Activity calls are given as the source filed them. A call without a number means that no potency is given here. The call rests on the fitted dose curve; in most records, active means well fitted activation curve with a large enough effect in the repeat runs; inconclusive means weak or mixed curves; inactive means flat fitted curve, though single readings scatter.

This test in a line: A CellTox Green Cytotoxicity Assay to monitor cytotoxicity in HepG2 cells - 0 hour (AID 1224882). Further: nearly all actives have a fitted effect of over 35% in size. As to conditions: CellTox Green fluorescence; series mostly up to 76.8 µM. From the text:
National Center for Advancing Translational Sciences [NCATS]
NIH Chemical Genomics Center [NCGC]
U.S. Environmental Protection Agency [EPA]
National Institutes of Environmental Health Sciences [NIEHS]
National Toxicology Program [NTP]
Cell-based models are critical for drug discovery. Determining the natural cytotoxic effects resulting from test compounds is an essential research activity. A CellTox Green Cytotoxicity Assay to monitor cytotoxicity in real time of continues cell culture during 40 hours of the compound treatment was used to screen Tox21 10K library compounds in HepG2 cells. CellTox Green Cytotoxicity Assay is a nonlytic, homogeneous, biofluorescent method to measure cytotoxicity in cell culture after experimental manipulation. The assay system uses a proprietary asymmetric cyanine dye that is excluded from viable cells but preferentially stains the dead cell's DNA. […] Viable cells produce no appreciable increases in fluorescence. Therefore, the fluorescence signal produced by the binding interaction with dead cell DNA is proportional to cytotoxicity.
The mixture of HepG2 cell suspension and reagents were dispensed at 600cells/6 ul/well in 1536-well tissue culture treated black solid bottom plates using a Multidrop dispenser. After the assay plates were incubated at a 37 C/5% CO2 incubator for 5 hours, 23 nL of compounds dissolved in DMSO, positive and negative controls was transferred to the assay plate by a pintool work station. The plates were incubated at 37 C for 40 hours. The fluorescence intensity were measured at 0h, 8h, 16h, 24h, 32h and 40h time points using ViewLux plate reader during compound treatment.
Consider `O=C1NS(=O)(=O)c2ccccc21`, for which the Potency result is “inactive”. With `NC(CO)(CO)CO` the entry was “inactive”; with `O=C1O[C@H]([C@@H](O)CO)C(O)=C1O`, “inactive”.

In the case of `CN1CCc2cccc3c2[C@H]1Cc1ccc(O)c(O)c1-3`, the Potency result is “inactive”. Regarding `CCN(Cc1c(F)cccc1Cl)c1c([N+](=O)[O-])cc(C(F)(F)F)cc1[N+](=O)[O-]`, the Potency result is “inactive”.

Take `CCOC(N)=O`: the Potency entry is “inactive”. Consider `CCOc1ccc(NC(C)=O)cc1`, for which the Potency result was “inactive”.

For the molecule `CNNCc1ccc(C(=O)NC(C)C)cc1`, the Potency result was “inactive”. In the case of `CCCC[P+](CCCC)(CCCC)CCCC`, the Potency entry is “inactive”.

For `Cc1cc(C)nc(NS(=O)(=O)c2ccc(N)cc2)n1`, the Potency result was “inactive”. `CCCCCCCC(=O)OCC(COC(=O)CCCCCCC)OC(=O)CCCCCCC`: the Potency entry was “inactive”. With `C1=CC2C3C=CC(C3)C2C1` (stereo not given), the Potency entry is “inactive”. With `CC(=O)CCC(=O)O` the entry was “inactive”.

As to `CC(=O)Nc1c(I)c(NC(C)=O)c(I)c(C(=O)O)c1I`, the Potency entry is “inactive”. Turning to `O=C(O)CC(O)C(=O)O` (stereo not given), the Potency result was “inactive”. Take `NC1CCCCC1`: the Potency entry is “inactive”.

Take `C/C=C/C=C/C(=O)O`: the Potency entry is “inactive”. Take `Cc1c(C(=O)O)c(O)cc2c1C(=O)c1c(O)c([C@@H]3O[C@H](CO)[C@@H](O)[C@H](O)[C@H]3O)c(O)c(O)c1C2=O`: the Potency entry is “inactive”. As to `CC(C)NCC(O)c1ccc(O)c(O)c1` (stereo not given), the Potency result was “inactive”.

On to `O=c1[nH]cnc2c1ncn2[C@H]1CC[C@@H](CO)O1`, for which the Potency entry is “inactive”. With `CC/C(=C(\c1ccccc1)c1ccc(OCCN(C)C)cc1)c1ccccc1` the entry was “inactive”.

In the case of `C[C@](N)(Cc1ccc(O)c(O)c1)C(=O)O`, the Potency entry was “inactive”.

`O=C1c2c(O)cccc2Cc2cccc(O)c21`: the Potency entry is “inactive”. `Nc1ccc(S(N)(=O)=O)cc1`: the Potency entry was “inactive”. As for `COc1ccc2cc(S(=O)(=O)N[C@H](CC(=O)N[C@H](Cc3ccc(CN4[C@H](C)CCC[C@@H]4C)cc3)C(=O)N(C)C(C)C)c3ccc4c(c3)OCO4)ccc2c1`, the Potency entry is “inactive”. Consider `CN[C@H]1CC[C@@H](c2ccc(Cl)c(Cl)c2)c2ccccc21`, for which the Potency result was “inactive”. Regarding `CC(C)C(=O)Nc1ccc([N+](=O)[O-])c(C(F)(F)F)c1`, the Potency entry is “inactive”.

Turning to `CC12CCC(CC1)C(C)(C)O2`, the Potency result is “inactive”.

`Cc1ncc([N+](=O)[O-])n1CCO`: the Potency result is “inactive”.

As for `CCCCCCc1ccc(O)cc1O`, the Potency entry was “inactive”.

On to `CC(=O)C(=O)O`, for which the Potency entry was “inactive”.

As for `O=S1(=O)OC(c2ccc(O)cc2)(c2ccc(O)cc2)c2ccccc21`, the Potency entry was “inactive”. Consider `COc1ccc(CN(CCN(C)C)c2ccccn2)cc1`, for which the Potency entry was “inactive”. For the molecule `Cc1ncc([N+](=O)[O-])n1C`, the Potency entry was “inactive”. With `CN(C)CCOC(C)(c1ccccc1)c1ccccn1` (stereo not given) the entry was “inactive”; with `CS(=O)(=O)OCCCCOS(C)(=O)=O`, “inactive”; with `O=c1[nH]cc(F)c(=O)[nH]1`, “inactive”. For the molecule `CC1(C)O[C@@H]2C[C@H]3[C@@H]4CCC5=CC(=O)C=C[C@]5(C)[C@@]4(F)[C@@H](O)C[C@]3(C)[C@]2(C(=O)CO)O1`, the Potency result was “inactive”. Consider `CCCCC(CC)C(=O)O` (stereo not given), for which the Potency result was “inactive”. On to `Cc1cccc(C)c1`, for which the Potency result was “inactive”.

The values above are taken from PubChem BioAssay (Tox21).
